Measured values reported in PubChem BioAssay (NCATS).
Inconclusive results are not listed. Active and inactive are the calls of the source. Calls follow the shape of the dose curve; as a rule, active = well fitted curve in the direction sought with a large enough effect; inconclusive = small, poorly fitted or top-dose-only effect, or another doubt; inactive = no such curve, though single readings can be large; an effect the other way counts as inactive or inconclusive.

What was measured:
[1] = qHTS of pediatric cancer cell lines to identify multiple opportunities for drug repurposing: Primary screen for control Hh wild type fibroblast cells (AID 1347106); settings: Hh wild-type fibroblast viability, CellTiter-Glo luminescence, 48 h; series mostly up to 46 µM;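 also: a drop in luminescence marks cytotoxicity and a rise apparent proliferation; nearly all actives have a fitted effect of over 55% in size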
Procedure, shortened: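 Viability after 48 h compound treatment at 37C, 500-1,000 cells/well, read as ATP luminescence with CellTiter-Glo. Primary screens used 11-point (MIPE, 0.78 nM-46 µM) or 8-point (NPC, 0.59 nM-46 µM) final concentrations; follow-up screens used 11-point dilutions.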

[2] = qHTS of pediatric cancer cell lines to identify multiple opportunities for drug repurposing: Primary screen for Rh30 cells (AID 1347107); settings: Rh30 rhabdomyosarcoma viability, CellTiter-Glo luminescence, 48 h; series mostly up to 46 µM; also: nearly all actives have a fitted effect of over 75% in size
Procedure, shortened: (§1)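 Cells (500-1,000/well) in growth media were settled 5 h at 37 degrees C, then given compounds for 48 h. Viability was read as CellTiter-Glo luminescence. Primary runs used MIPE at 11 points (0.78 nM-46 µM) and NPC at 8 points (0.59 nM-46 µM); follow-ups used 11 points.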

[3] = qHTS of pediatric cancer cell lines to identify multiple opportunities for drug repurposing: Primary screen for Rh41 cells (AID 1347108); settings: Rh41 rhabdomyosarcoma viability, CellTiter-Glo luminescence, 48 h; series mostly up to 46 µM;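 also: luminescence drop marks cytotoxic hits; nearly all actives have a fitted effect of over 70% in size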
Procedure, shortened: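 500-1,000 cells/well; 5 h pre-incubation 37 °C/5% CO2; compound pinned; 48 h; CellTiter-Glo, 15 min RT; luminescence. MIPE 11-pt from 0.78 nM, NPC 8-pt from 0.59 nM final. Bortezomib 2.3 µM final as positive control.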

[4] = qHTS of pediatric cancer cell lines to identify multiple opportunities for drug repurposing: Confirmatory screen for NB1643 cells (AID 1347109); settings: NB1643 neuroblastoma cell viability; series mostly up to 45.9 µM; also: nearly all actives have a fitted effect of over 45% in size; also: potency is read from the fitted curve at half-maximal effect
Procedure, shortened: as §1

[5] = qHTS of pediatric cancer cell lines to identify multiple opportunities for drug repurposing: Confirmatory screen for A673 cells (AID 1347110); settings: A673 Ewing sarcoma cell viability; series mostly up to 45.9 µM;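 also: cells exposed to compound for 48 h before the viability read; nearly all actives have a fitted effect of over 65% in size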; also: potency is read from the fitted curve at half-maximal effect
Procedure, shortened: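 Cells plated at 500-1,000/well were treated five hours later with multi-point dilutions up to 46 µM final. After two days, CellTiter-Glo was added and luminescence read.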

[6] = qHTS of pediatric cancer cell lines to identify multiple opportunities for drug repurposing: Confirmatory screen for SK-N-MC cells (AID 1347111); settings: SK-N-MC cell viability; series mostly up to 45.9 µM;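 also: cells exposed to compound for 48 h before the readout; nearly all actives have a fitted effect of over 70% in size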; also: potency is read from the fitted curve at half-maximal effect
Procedure, shortened: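 Metabolically active cells were quantified by ATP-dependent luminescence (CellTiter-Glo, 15 min at room temperature) following 48 h treatment. Cells had been plated at 500-1,000 per well and settled for 5 h beforehand.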

[7] = qHTS of pediatric cancer cell lines to identify multiple opportunities for drug repurposing: Confirmatory screen for DAOY cells (AID 1347114); settings: DAOY medulloblastoma cells viability, cytotoxicity qHTS; series mostly up to 45.9 µM; also: nearly all actives have a fitted effect of over 65% in size; also: potency is read from the fitted curve at half-maximal effect
Procedure, shortened: (§2)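 Viability measured as metabolically active cells via CellTiter-Glo luminescence following 48 hours of compound exposure, 11-point dilutions in confirmatory testing. 500-1,000 cells/well plated 5 hours before dosing; controls were DMSO and 2.3 µM bortezomib.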

[8] = qHTS of pediatric cancer cell lines to identify multiple opportunities for drug repurposing: Confirmatory screen for NB-EBc1 cells (AID 1347115); settings: NB-EBc1 neuroblastoma cells, viability (cytotoxicity); series mostly up to 45.9 µM;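 also: cells exposed to compound for 48 h before the viability read; nearly all actives have a fitted effect of over 45% in size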
Procedure, shortened: as §1

[9] = qHTS of pediatric cancer cell lines to identify multiple opportunities for drug repurposing: Confirmatory screen for SJ-GBM2 cells (AID 1347116); settings: SJ-GBM2 glioblastoma cells, viability; series mostly up to 45.9 µM; also: nearly all actives have a fitted effect of over 60% in size
Procedure, shortened: as §2

[10] = qHTS of pediatric cancer cell lines to identify multiple opportunities for drug repurposing: Confirmatory screen for LAN-5 cells (AID 1347113); settings: LAN-5 neuroblastoma cell viability; series mostly up to 45.9 µM; also: nearly all actives have a fitted effect of over 65% in size; also: potency is read from the fitted curve at half-maximal effect
Procedure, shortened: as §1

Measured: Potency

COc1cccc(N(C)C(=S)Oc2ccc3c(c2)CCCC3)n1
inactive: [1] | [2] | [3]

COc1ccc(-c2ccc3cc(C(=O)O)ccc3c2)cc1C12CC3CC(CC(C3)C1)C2
inactive: [1] | [2] | [3] | [7]
active: [4] 9270 nM | [5] 5850 nM | [6] 2610 nM

CC(=O)[C@H]1CC[C@H]2[C@@H]3CC=C4C[C@@H](O)CC[C@]4(C)[C@H]3CC[C@]12C
inactive: [1] | [2] | [3]

CN1CCN(c2c(F)cc3c(=O)c(C(=O)O)cn4c3c2OCN4C)CC1
inactive: [1] | [2] | [3]

Cc1nnc(C(=O)NC(C)(C)c2nc(C(=O)NCc3ccc(F)cc3)c(O)c(=O)n2C)o1
inactive: [1] | [2] | [3]

Nc1[nH]c(=O)ncc1F
inactive: [1] | [2] | [3] | [4] | [5] | [6] | [7] | [8]

Nc1ccc(S(=O)(=O)Nc2ccccn2)cc1
inactive: [1] | [2] | [3]

COc1c(N2CCNC(C)C2)c(F)cc2c(=O)c(C(=O)O)cn(C3CC3)c12 (stereo not given)
inactive: [1] | [2] | [3]

O=S(=O)(c1cccc2cnccc12)N1CCCNCC1
inactive: [1] | [2] | [3]

CC(C(=O)O)c1ccc2c(c1)CC(=O)c1ccccc1S2 (stereo not given)
inactive: [1] | [2] | [3] | [4] | [6] | [7] | [8] | [9]

CO[C@@H]1[C@@H](OC(N)=O)[C@@H](O)[C@H](Oc2ccc3c(O)c(NC(=O)c4ccc(O)c(CC=C(C)C)c4)c(=O)oc3c2C)OC1(C)C
inactive: [1] | [2] | [3]

Cn1nnc2c(C(N)=O)ncn2c1=O
inactive: [1] | [2] | [3] | [4] | [5] | [6] | [10] | [7] | [8] | [9]

COc1ccccc1OCC(O)COC(N)=O (stereo not given)
inactive: [1] | [2] | [3]

O=c1oc2c(O)c(O)cc3c(=O)oc4c(O)c(O)cc1c4c23
inactive: [1] | [2] | [3]

CCN(C)C(=O)Oc1cccc([C@H](C)N(C)C)c1
inactive: [1] | [2] | [3]

CCC(=O)O[C@]1(C(=O)SCF)[C@H](C)C[C@H]2[C@@H]3C[C@H](F)C4=CC(=O)C=C[C@]4(C)[C@@]3(F)[C@@H](O)C[C@@]21C
active: [5] 1040 nM
inactive: [1] | [2] | [3] | [4] | [6] | [10]

Cc1ccnc2c1NC(=O)c1cccnc1N2C1CC1
inactive: [1] | [2] | [3]

C[C@]12C=CC(=O)C=C1CC[C@@H]1[C@@H]2C(=O)C[C@@]2(C)[C@H]1CC[C@]2(O)C(=O)CO
inactive: [1] | [2] | [3]

C[C@@H](CN1CC(=O)NC(=O)C1)N1CC(=O)NC(=O)C1
inactive: [1] | [2] | [3] | [4] | [5] | [6] | [10] | [7] | [8] | [9]

Cc1ncc([N+](=O)[O-])n1CCO
inactive: [1] | [2] | [3]

COc1cc([C@@H]2c3cc4c(cc3[C@H](O)[C@H]3COC(=O)[C@H]23)OCO4)cc(OC)c1OC
inactive: [1] | [2] | [3]
active: [4] 32.9 nM | [5] 104 nM | [6] 32.9 nM | [10] 82.7 nM | [7] 14.7 nM

CCCOc1ccc(C(=O)OCCN(CC)CC)cc1N
inactive: [1] | [2] | [3]

C[C@@H](NCCCc1cccc(C(F)(F)F)c1)c1cccc2ccccc12
inactive: [1] | [2] | [3]

CCN(CC)CC#CCOC(=O)C(O)(c1ccccc1)C1CCCCC1 (stereo not given)
inactive: [1] | [2] | [3]

O=NN(CCCl)C(=O)NC1CCCCC1
inactive: [1] | [2] | [3] | [4] | [5] | [6] | [7] | [8]

CC(C)(Sc1cc(C(C)(C)C)c(O)c(C(C)(C)C)c1)Sc1cc(C(C)(C)C)c(O)c(C(C)(C)C)c1
inactive: [1] | [2] | [3]

NC(=O)N1c2ccccc2CC(=O)c2ccccc21
inactive: [1] | [2] | [3]

Cn1c(=O)c2c(ncn2CC(O)CO)n(C)c1=O (stereo not given)
inactive: [1] | [2] | [3]

Cc1onc(-c2ccccc2Cl)c1C(=O)N[C@@H]1C(=O)N2[C@@H]1SC(C)(C)[C@@H]2C(=O)O
inactive: [1] | [2] | [3]

COc1cc(NCc2ccc3nc(N)nc(N)c3c2C)cc(OC)c1OC
active: [4] 9270 nM | [5] 3290 nM | [6] 657 nM | [10] 18500 nM
inactive: [1] | [7]
